This is part of a sample that, as a whole, favours compounds with a hit. Of some 83,000 tested, about 20% had one in any assay.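 Note: values are percent growth. 100 is the growth of untreated cells, values between 100 and 0 indicate rising inhibition; between -100 and 0 indicates cell death.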 A number with no mark means an inactive call. Activity calls are given as the source filed them. The calls were made as follows: active = growth percent below 10; inactive = the rest.
Assays:
Assay in all cases: NCI-60 one-dose screen, 48 h (100 = growth as untreated, 0 = no growth, -100 = all killed)
Settings in all cases: 10 µM unless noted
DU-145 prostate = test system: DU-145 prostate
K-562 leukemia = test system: K-562 leukemia
MALME-3M melanoma = test system: MALME-3M melanoma
MDA-MB-231 breast = test system: MDA-MB-231 breast
RXF 393 renal = test system: RXF 393 renal
SF-268 CNS = test system: SF-268 CNS
SF-295 CNS = test system: SF-295 CNS
SF-539 CNS = test system: SF-539 CNS
UACC-257 melanoma = test system: UACC-257 melanoma
M14 melanoma = test system: M14 melanoma
HCT-15 colon = test system: HCT-15 colon
HT29 colon = test system: HT29 colon
SNB-75 CNS = test system: SNB-75 CNS
SNB-19 CNS = test system: SNB-19 CNS
U251 CNS = test system: U251 CNS
PC-3 prostate = test system: PC-3 prostate
SK-MEL-5 melanoma = test system: SK-MEL-5 melanoma
UACC-62 melanoma = test system: UACC-62 melanoma
LOX IMVI melanoma = test system: LOX IMVI melanoma
SK-MEL-28 melanoma = test system: SK-MEL-28 melanoma

Row | Structure (SMILES) | growth (DU-145 prostate) | growth (K-562 leukemia) | growth (MALME-3M melanoma) | growth (MDA-MB-231 breast) | growth (RXF 393 renal) | growth (SF-268 CNS) | growth (SF-295 CNS) | growth (SF-539 CNS) | growth (UACC-257 melanoma) | growth (M14 melanoma) | growth (HCT-15 colon) | growth (HT29 colon) | growth (SNB-75 CNS) | growth (SNB-19 CNS) | growth (U251 CNS) | growth (PC-3 prostate) | growth (SK-MEL-5 melanoma) | growth (UACC-62 melanoma) | growth (LOX IMVI melanoma) | growth (SK-MEL-28 melanoma)
1 | COc1ccc(/C=C(/C(=O)c2ccc(Cl)cc2)C(=O)C(F)(F)F)cc1 | 99.2% | 92.1% | 107% | 110% | 104% | 96.8% | 96.2% | 108% | 99.3% | 120% | 99% | 82.1% | 112% | 93.5% | 94.1% | 102% | 102% | 96.4% | 95.6% | 106%
2 | CC(C)=CC/C=C(/C)[C@H]1CC[C@]2(C)[C@@H]1CC[C@@H]1[C@@]3(C)CCCNC(C)(C)[C@@H]3CC[C@]12C | -78.7% [100 µM] (active) | -19.2% [100 µM] (active) | -78.9% [100 µM] (active) | -74.7% [100 µM] (active) | -70.1% [100 µM] (active) | -48% [100 µM] (active) | -77.8% [100 µM] (active) | -86% [100 µM] (active) | -72.3% [100 µM] (active) | -58.6% [100 µM] (active) | -53.6% [100 µM] (active) | -64.7% [100 µM] (active) | -84.4% [100 µM] (active) | -63.1% [100 µM] (active) | -63.3% [100 µM] (active) | -65% [100 µM] (active) | -71.2% [100 µM] (active) | -95.2% [100 µM] (active) | -46% [100 µM] (active) | -87.1% [100 µM] (active)
3 | COc1c(C(C)=O)c(OCCCCOc2c(C(C)=O)c(OC)c3ccoc3c2OC)c(OC)c2occc12 | 116% | 54.3% | 48.8% | 82.7% | 80.7% | 84.3% | 19.7% | 105% | 73.3% | 99.3% | 78.8% | 65.9% | 107% | 80% | 79.9% | 55.2% | 51.3% | 55.8% | 74.5% | 96.3%
4 | O=C(Nc1ccc(C(=O)/C=C/c2ccc(N3CCOCC3)cc2)cc1)Nc1ccc([N+](=O)[O-])cc1 | 98% | 68.6% | 108% | 94.8% | 119% | 97.1% | 103% | 109% | 99% | 110% | 92.9% | 88.6% | 94.7% | 98.4% | 85.7% | 85.5% | 95.1% | 79.6% | 107% | 109%
5 | Cc1nc(Cl)c2c(n1)N(C)c1ccc(Cl)cc1C(C)C2 (stereo not given) | 105% | 77.3% | 95.6% | 77.1% | 101% | 88.9% | 91.2% | 96.5% | 88% | 86.9% | 90.5% | 83.8% | 66.1% | 90.5% | 90.1% | 73.5% | 82.5% | 65% | 92.3% | 105%
6 | COc1cc(OC)c(/C=C/C(=O)c2c(N)cc(OC)cc2OC)c(OC)c1 | 12.6% | 13.9% | 63.6% | 41.2% | -46.1% (active) | 42.6% | 4.26% (active) | -6.02% (active) | 49.4% | 18.2% | 21.2% | 3.5% (active) | 23.5% | 27.9% | 11.9% | 11.8% | 17% | 9.68% (active) | 23.2% | 61%
7 | Cc1ccccc1-n1nnc(C(=O)Nc2nc3ccc(F)cc3s2)c1C | 66.9% | 35.3% | 50.6% | 82% | 65.6% | 73% | 60.5% | 79.9% | 55.7% | 49.3% | 61.1% | 73.2% | 64% | 63.7% | 76.8% | 47.5% | 24.5% | 59.2% | 75% | 57.3%
8 | COCCCNc1nc(NC(=O)c2cc(Br)cc(C(F)(F)F)c2)cc(-c2cccnc2)n1 | 100% | 73.3% | 99.7% | 75.8% | 103% | 90.5% | 89.2% | 94% | 91% | 96.5% | 85.9% | 83.7% | 115% | 95.9% | 85.9% | 70.6% | 70.6% | 90.5% | 104% | 98.6%
9 | CCN(CCNc1ccc(C)c2sc3cc(Cl)ccc3c(=O)c12)CC(C)O (stereo not given) | 82.5% | 3.01% (active) | 82.1% | -11.8% (active) | -39.2% (active) | 82.8% | 97.3% | 59.4% | -61.1% (active) | -50.5% (active) | -42.8% (active) | -28.5% (active) | 66.5% | 58.5% | 18% | 48.5% | -98.1% (active) | -70.3% (active) | -83.4% (active) | -64.5% (active)
10 | CCN(CC)c1ccc2cc(C(Nc3ccc(Cl)cc3)c3nnnn3C(C)(C)C)c(=O)oc2c1 (stereo not given) | 93.6% | 78.9% | 98.1% | 90.8% | 86.9% | 80.6% | 95.9% | 94.8% | 92.2% | 97.6% | 91.8% | 90.7% | 68.5% | 87% | 82.6% | 71.5% | 80% | 70% | 72.4% | 95.8%
11 | CN(C)c1ccc(N=Nc2ccc3ccccc3c2)cc1 | 98.9% | 82.6% | 101% | 69.5% | 97.7% | 87.8% | 107% | 93% | 102% | 99.1% | 55.5% | 78.7% | 77.4% | 100% | 76.3% | 75.6% | 87.3% | 90.8% | 72.6% | 103%
12 | COc1ccc(OC)c([N+](=O)[O-])c1C(=O)CNC(C)=O | 109% | 103% | 112% | 98.4% | 101% | 102% | 95.2% | 101% | 105% | 107% | 95.8% | 109% | 107% | 93.5% | 97% | 101% | 101% | 95.8% | 103% | 114%
13 | CN(C)c1ccc(-c2ccc(-c3ccc(C(=N)N)cc3)s2)cc1 | -88.4% (active) | -4.45% (active) | 88.1% | -29.6% (active) | 54.3% | 82.9% | 102% | 89.9% | 104% | 99.8% | -74.6% (active) | -65.6% (active) | 97.6% | -70.2% (active) | -86.8% (active) | -91.6% (active) | 74.3% | 37.1% | 12.7% | 94.1%
14 | NC(=O)c1c(NC(=O)COC(=O)Cc2ccccc2F)sc2c1CCC2 | 104% | 139% | 109% | 101% | 109% | 99.6% | 129% | 94.9% | 4.15% (active) | 105% | 104% | 117% | 106% | 86.6% | 101% | 100% | 91.1% | 97% | 110% | 97.2%
15 | N#C/C(C(=O)c1ccccc1)=C1/C(=O)Nc2ccc(F)cc21 | 110% | 110% | 104% | 92.2% | 127% | 101% | 102% | 96.9% | 103% | 104% | 106% | 116% | 78.3% | 98.4% | 104% | 93.3% | 103% | 92.7% | 100% | 108%
